The list is not random: actives were taken first. Their share in the collection is about 2.2%.
BaF3 tox = parental Ba/F3 cell viability inhibition, counter-screen for JAK2V617F inhibitor project, murine pro-B, CellTiter-Glo luminescence. CellTiter-Glo ATP luminescence. inhibition, % at 5.6 µM. hit rate 1.1% among 220,000;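 active = inhibition above a per-campaign cutoff, the mean inhibition of all tested compounds plus 3 SD, cut at about 27% in these data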
APP transl inh = inhibitors of APP translation via 5'UTR reporter, primary screen, APP 5'UTR luciferase, SH-SY5Y cells; SH-SY5Y APP 5'UTR-luciferase reporter, luminescence; hit rate 0.82% among 190,000; inhibition, % at 2 µM; AID 1285, 2008;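 active = inhibition above a set limit, derived from the sample mean plus 3 SD, cut at about 45% in these data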
aSyn 5UTR inh = MLPCN primary screen, SNCA 5' untranslated region. hit rate 0.82% among 300,000. inhibition, % (tested at 7.5 µM). alpha-synuclein 5'UTR reporter, inhibitor activity; in the data active = inhibition above about 60%;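 note: H4 neuroglioblastoma cells stably carrying SNCA 5'UTR luciferase fusion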
Ba/F3 V617F tox = reduced viability of JAK2V617F-dependent Ba/F3 cells, primary screen, JAK2V617F inhibitor project, cell-based, Ba/F3 EpoR-JAK2V617F, luminescence; AID 1446, 2008; hit rate 1.1% among 220,000; ATP luminescence; inhibition, % at 5.6 µM;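 active = inhibition above the campaign mean plus 3 SD over all tested compounds, cut at about 24% in these data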;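 note: cytokine-independent growth of Ba/F3 cells driven by EpoR plus mutant JAK2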
KLF5 inh = KLF5 expression inhibitors, primary screen, DLD-1 cells, luminescence. hit rate 0.23% among 290,000. DLD-1 KLF5 promoter-luciferase reporter. inhibition, % at 5 µM;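 active = inhibition above a per-plate limit of that plate's mean compound inhibition plus 3 SD, cut at about 60% in these data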;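 note: higher means less KLF5 promoter-driven luciferase light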
IEC-6 tox = cytotoxicity in IEC-6 intestinal epithelial cells, primary screen, cytotoxicity control for KLF5 inhibitor project, cell-based, luminescence; inhibition, % at 5 µM; hit rate 0.78% among 290,000; IEC-6 cytotoxicity, luminescence viability
IEC-6 tox confirm = cytotoxic compounds in IEC-6 epithelial cells, confirmation, cytotoxicity control, cell-based, luminescence; shares compounds with IEC-6 tox; IEC-6 rat intestinal epithelial viability; inhibition, % at 5 µM; hit rate 63% among 1,900; AID 1907, 2009
Numbers stand for hits; - = inactive; ? = inconclusive; . = not tested or not shown. Cut-off read from the data, not from the text of the source, unless noted: active = inhibition above about 22%; inactive = the rest.

SMILES	BaF3 tox	APP transl inh	aSyn 5UTR inh	Ba/F3 V617F tox	KLF5 inh	IEC-6 tox	IEC-6 tox confirm
Cc1cc(C(=O)NNc2ccc(Cl)cc2)no1	-	.	-	-	-	45.4	-
CN1c2ccc(Cl)cc2C(=O)NC1c1ccc([N+](=O)[O-])s1 (configuration not stated)	-	.	-	-	-	-	.
Cc1ccc(SCC(=O)Nc2ccc(S(N)(=O)=O)cc2)cc1	-	-	-	-	-	-	.
CC(=O)/C(C#N)=C1\NC(=O)C(Cc2ccc(C)c(Cl)c2)S1 (configuration not stated)	-	.	-	-	-	72	48
CCN(c1ccccc1)S(=O)(=O)c1ccc(Oc2ccc(-n3ccnc3)cc2)nc1	-	-	103	-	-	30	29
COc1ccc(CCNCc2c(OC)ccc3ccccc23)cc1OC	.	.	-	.	-	25.6	-
COc1ccc(C(=O)Nc2ccc(Cn3ccnc3)cc2)cc1OC	.	.	-	.	-	-	.
COC(=O)c1cc(C(=O)c2c(C)cc3ccccn23)cc([N+](=O)[O-])c1	.	.	-	.	-	44.3	48.0
CC(=O)Nc1ccc(NS(=O)(=O)c2cc(-c3cnc(C4CC4)o3)ccc2C)cc1	.	.	-	.	-	23.4	23.6
COc1ccc(Cl)cc1NC(=O)CN(C)CC(=O)Nc1ccc(Br)cc1	-	-	-	-	-	-	.
COc1cccc2sc(Nc3nc(-c4ccccn4)cs3)nc12	52.6	83.7	-	50.8	-	89.3	96.3
CSc1cccc(NC(=O)Cn2cnc(S(=O)(=O)N3CCCC3)c2)c1	.	.	-	.	-	-	.
O=C(N/N=C/C(Br)=C\c1ccccc1)c1n[nH]c2c1CCC2	78.4	95.7	-	85.0	-	74.6	82.3
CCCn1c(C)cc(C(=O)COc2ccc(C)nc2[N+](=O)[O-])c1C	-	-	-	-	-	-	.
O=C(N/N=C/c1c(O)ccc2ccccc12)c1ccc[n+](CCO)c1	-	-	-	-	-	-	.
O=C1C(Cl)=C(NCCN2CCOCC2)C(=O)c2ccccc21	.	.	-	.	-	32.8	-
Cc1ccc(-c2nnn3c2nc(NCCc2ccc(S(N)(=O)=O)cc2)c2ccccc23)cc1	-	-	-	-	-	54.7	-
COc1ccc(-c2noc(CN(C)Cc3ccccc3)n2)c(OC)c1OC	.	.	-	.	-	-	.
Cc1cccn2c(=O)nc(SCC(=O)NC3CCCC3)nc12	.	.	-	.	.	.	.
Cc1noc(C)c1S(=O)(=O)N1CCC(C(=O)NCCCN2CC(C)CC(C)C2)CC1 (configuration not stated)	-	-	-	-	-	-	.
COc1ccc(S(=O)(=O)N2CCN(C(=O)c3sccc3-c3ccccc3)CC2)cc1	.	.	-	.	.	.	.
COCCNC(=O)c1ccccc1N(Cc1ccccc1)S(=O)(=O)c1ccccc1	.	.	-	.	.	.	.
CCNc1ccc(C(=O)OCC)cc1NC(=O)c1cccc(N(C)C)c1	76.6	81.1	-	81.8	-	64.0	58.1
COCC(C)n1c(SCC(=O)NNC(=O)c2ccc(F)cc2)nc2ccccc2c1=O (configuration not stated)	-	-	-	-	-	-	.
c1ccc(N2CCN(c3nc4cc5c(cc4s3)OCCO5)CC2)cc1	-	-	-	-	-	-	.
SMILES	BaF3 tox	APP transl inh	aSyn 5UTR inh	Ba/F3 V617F tox	KLF5 inh	IEC-6 tox	IEC-6 tox confirm
CCCn1c(N)c(N(CCOC)C(=O)/C=C/c2ccc(C(=O)OC)cc2)c(=O)[nH]c1=O	-	-	-	-	-	-	.
COc1ccc(NS(=O)(=O)c2ccc(-c3cnc(C4CC4)o3)cc2)cc1OC	.	.	-	.	-	50.4	39.5
COCCOC(=O)c1[nH]c2c(c1C)C(=O)CC(c1ccc(OC)c(OC)c1)C2 (configuration not stated)	.	.	-	.	-	-	.
CC(=O)Nc1ccccc1OCC(=O)c1cc(C)n(Cc2cccs2)c1C	81.7	-	-	62.3	-	26.2	-
Cc1onc(-c2ccccc2Cl)c1C(=O)NC(=S)Nc1ccc(C(C)C)cc1	62.7	.	-	57.7	-	22.3	-
OCCC1CN(Cc2ccc(Oc3ncccn3)cc2)CCN1Cc1ccc(F)c(F)c1 (configuration not stated)	-	.	-	-	-	-	.
O=C1C(C=NCc2ccncc2)=C(O)c2ccccc21	-	-	-	-	-	-	.
Cc1ccccc1C1=NC(C(F)(F)F)(C(F)(F)F)c2c(n(C)c(=O)n(C)c2=O)N1	-	-	-	-	-	-	.
COc1ccc(/C=N/NC(=O)CCn2cnc(-c3ccccc3)c2-c2ccccc2)cc1OC	63.1	79.7	-	58.3	-	70.7	45.9
COc1ccc(S(=O)(=O)N2CCC(C(=O)Nc3cc(Cl)ccc3N3CCOCC3)CC2)cc1OC	.	.	-	.	.	.	.
Cc1nc2ccccn2c1C(=O)NN=C1C2CC3CC(C2)CC1C3	-	-	-	-	-	-	.
COc1ccccc1C(=O)N1CCN(c2cccc(Cl)c2)CC1	82.6	94.8	64.4	80.1	-	77.4	54.6
COc1ccc(OC)c(Nc2nc(C)nc3c2oc2ccccc23)c1	.	.	-	.	-	26.3	23.3
Cc1nc2ccccc2c2oc(C(=O)NCCCN3CCCC(C)C3)cc12 (configuration not stated)	.	.	-	.	-	-	.
CCOC(=O)N1CCN(C(=O)c2ccccc2-c2ccccc2)CC1	47.0	-	-	53.2	-	40.1	35.3
CCC(C)n1c(SCC(=O)NC(=O)c2cccn2C)nc2ccccc2c1=O (configuration not stated)	-	-	-	-	-	33.0	28.7
C/C(=N\NC(=O)c1nnn(-c2nonc2N)c1CN(C)c1ccccc1)c1ccc(O)cc1	.	.	-	.	-	-	.
O=[N+]([O-])c1cc(Cl)cc2c1nc(NCCO)c1ccccc12	-	.	-	-	-	24.6	25.7
O=C(c1cc(COc2cccc3cnccc23)on1)N1CCCC(CCCO)C1 (configuration not stated)	.	.	-	.	-	23.0	24.9
O=C(COc1ccc(F)cc1)NN1C(=O)CSC1=S	-	-	-	-	-	-	.
CCCCCCCn1ccc(=N)cc1	77.3	-	?	97.2	-	23.4	32.0
O=C(OC1CCCCC1)c1ccc(NC(=O)c2ccco2)cc1	-	-	-	-	-	32	23
CN1CCN(CC(=O)Nc2nc3c(s2)CCCC3)CC1	-	.	-	-	-	-	.
COc1cc(C(=O)Nc2ccc3c(c2)ncn3C)cc(OC)c1OC	.	.	-	.	-	54.9	34.1

Assay outcomes (PubChem BioAssay)
